“And” between values parts separate entries of the source, which are not always exact repeats. Identical values can stand only once. About 83,000 compounds went through this panel and 20% of them were active in at least one assay; those are over-represented in the sample as a whole.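 A percent growth of 40 corresponds to 60% growth inhibition; 0 means no net growth; -100 means all cells died. Active threshold: below 10.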 The source made the active and inactive calls.
These compounds were tested on MDA-MB-468 breast (assay: NCI-60 one-dose screen, 48 h (100 = growth as untreated, 0 = no growth, -100 = all killed)). Conditions: 10 µM unless noted.
With O=C(NC1=NCC[Se]1)c1ccccc1O the growth was 93.1% (inactive). With [N-]=[N+]=CC(=O)CCC(=O)C=[N+]=[N-] the growth was 113% (inactive). In the case of CO[C@@H](c1ccccc1Cl)[C@H](C)OC(N)=O, the growth is reported as 91.6% (inactive). CC(=O)OC[C@]1(C)C=C2C(=O)[C@](C)(O)C3(CC3)C(C)=C2[C@H]1O was tested, and the growth was -71.7% (active). In the case of C/C(=C(\c1ccc(OCCN2CCOCC2)cc1)c1ccc(OC(=O)Cc2ccccc2)cc1)c1ccc(Cl)cc1, the growth is reported as 78.8% (inactive). With C=CCCCCCCCCC(=O)[O-].C=CCCCCCCCCC(=O)[O-].[Zn+2] the growth was 115% (inactive). In the case of COc1ccc(N)cc1OC, the growth is reported as 109% (inactive). In the case of CC(=O)OC1CCC2(C)C(CCC3C2CC(=O)C2(C)C3CC(Sc3ccc(N(CCCl)CCCl)cc3)C2C(C)=O)C1 (stereo not given), the growth is reported as 86.6% (inactive). O=C1NC(=O)C(CN2C(=O)C3(c4ccccc42)[C@H](Cl)C(=O)N3c2ccccc2)C(=O)N1 (stereo not given in full) was tested, and the growth was -23.1% (active). With N#CCc1ccc(CC#N)cc1 the growth was 100% (inactive). With CC(=O)C1CCC2C3CC=C4CC(OC(=O)Cc5ccc(N(CCCl)CCCl)cc5)CCC4(C)C3CCC12C (stereo not given) the growth was 94.7% (inactive). With COC(=O)[C@@H](C)C[C@H](Cc1ccccc1)NC(=O)c1csc([C@@H](C[C@H](C(C)C)N(C)C(=O)[C@@H](NC(=O)[C@H]2CCCCN2C)C(C)C)OC(C)=O)n1 the growth was -11.2% (active). CN1CCC(O)(c2ccc(F)cc2)C(C(=O)c2ccc(F)cc2)C1 (stereo not given) was tested, and the growth was 44.2% (inactive). With Cc1cc(N=Nc2ccccc2C)ccc1N the growth was 64.5% (inactive). CCOC(=O)P(=O)(OCC)OCC was tested, and the growth was 110% (inactive). For CC1(C)N=C(N)N=C(N)N1c1ccc(OCCCCNC(=O)c2ccc(S(=O)(=O)F)cc2)c(Cl)c1, the growth was 64.7% (inactive). N#[N+]c1nc2nc(N)[nH]c(=O)c2[nH]1 was tested, and the growth was 100% (inactive). In the case of C[C@]12C[C@@H](CO)[C@H](O)C[C@@H]1CC[C@@H]1[C@@H]2CC[C@]2(C)[C@@H](O)CC[C@@H]12, the growth is reported as 106% (inactive). O=C(Nc1ccc(S(=O)(=O)F)cc1)Oc1ccccc1 was tested, and the growth was 97.6% (inactive). In the case of N#CC1(c2ccccc2)CCN(Cc2ccccc2)CC1, the growth is reported as 90.2% (inactive). With Oc1ccccc1-c1ccccc1 the growth was 105% (inactive) and 103% (inactive). In the case of CC1=C2C(=O)[C@](C)(CO)C=C2C(=O)[C@](C)(O)C12CC2, the growth is reported as -69.8% (active). COc1ccccc1N1CCN(CCc2c[nH]c3cc4c(cc23)OCO4)CC1 was tested, and the growth was 90% (inactive). With CCOc1cc(C=C(C#N)C#N)cc(Br)c1O the growth was 119% (inactive). In the case of C1CCC([PH+](C2CCCCC2)C2CCCCC2[PH+](C2CCCCC2)C2CCCCC2)CC1.[Au].[CH-]1CCCCC1CC1CCCC[N-]1 (stereo not given), the growth is reported as -61.8% (active). For CSc1cc(/C=C(\C)[C@@H]2C[C@@H]3O[C@]3(C)CCC[C@H](C)[C@H](O)[C@@H](C)C(=O)C(C)(C)[C@@H](O)CC(=O)O2)n(CCNC(=O)OC(C)(C)C)n1, the growth was 66% (inactive). For CCN1C(=O)CC(=O)N(CC)C1=S, the growth was 93.1% (inactive). With C[C@]12CCc3sc(-c4cccc(F)c4)nc3C1=CC[C@@H]1[C@@H]2CC[C@]2(C)C(=O)CC[C@@H]12 the growth was 29.2% (inactive). With OCc1ccc2c(c1)OCO2 the growth was 97.6% (inactive). In the case of C[C@]12CC[C@H]3[C@@H](CC=C4c5nc(N)sc5CC[C@@]43C)[C@@H]1CC[C@@H]2O, the growth is reported as 91.2% (inactive). For CC1=C[C@H]2O[C@@H]3C[C@@H](O)[C@](C)([C@@]2(C)CC1)[C@@]31CO1, the growth was 28.7% (inactive). For CC[C@H](C)[C@H](NC(=O)C12CC(NC)(C1)C2)C(=O)N(C)[C@H](C[C@@H](OC(C)=O)c1nc(C(=O)N[C@@H](Cc2ccccc2)C[C@H](C)C(=O)OC)cs1)C(C)C, the growth was -8.32% (active). With CCC(=O)C(CC(C)N1CCCCCC1)(c1ccccc1)c1ccccc1 (stereo not given) the growth was 95.6% (inactive). Clc1cc(N2CC2)nc(N2CC2)n1 was tested, and the growth was 9.71% (active). For C[N+]1(CC#CC[N+]2(C)CCCC2)CCCC1, the growth was 98.6% (inactive). CCCCS(=O)(=O)Cl was tested, and the growth was 104% (inactive). With CCC1(NC(=O)c2cc(F)c(F)c(F)c2F)C(=O)NC(=O)N(C(C)C)C1=O (stereo not given) the growth was 95.2% (inactive). In the case of CN1CC(CNC(=O)OCc2ccccc2)CC2c3cccc4c3c(cn4C)CC21 (stereo not given), the growth is reported as -42.6% (active). With CC1(C)N=C(N)N=C(N)N1c1ccc(CCCCc2ccc(Cl)c(S(=O)(=O)F)c2)c(Cl)c1 the growth was 6.7% (active). For Cc1ccc(NC(=O)CBr)cc1, the growth was 98.5% (inactive).

From PubChem BioAssay (NCI)
